We go through 47 molecules from PubChem BioAssay AID1851 (National Center for Advancing Translational Sciences (NCATS), 2009).

Molecules are shown by their SMILES. In all, about 16,000 compounds went through this assay and about 5,700 (36%) were called active. Roughly 24% stayed inconclusive and do not appear here. Some of the results follow. Values without a mark were called inactive. Calls follow the shape of the dose curve; as a rule, active = well fitted curve in the direction sought with a large enough effect; inconclusive = small, poorly fitted or top-dose-only effect, or effect the other way; inactive = no such curve, though single readings can be large or run the other way.
% is scaled to controls: 0 for no effect and ±100 for the full control effect.

For the assay, the target named is Cytochrome P450 1A2 (Homo sapiens) (UniProt P05177). Nature of the assay: Cytochrome panel assay with activity outcomes. Particulars: recombinant CYP, pro-luciferin dealkylation, luminescence, p450-cyp1a2; series mostly up to 57.1 µM; activity, negative = inhibition: at the top concentration.
Chain of Cytochrome P450 1A2 (Homo sapiens) (P05177 whole entry, looked up): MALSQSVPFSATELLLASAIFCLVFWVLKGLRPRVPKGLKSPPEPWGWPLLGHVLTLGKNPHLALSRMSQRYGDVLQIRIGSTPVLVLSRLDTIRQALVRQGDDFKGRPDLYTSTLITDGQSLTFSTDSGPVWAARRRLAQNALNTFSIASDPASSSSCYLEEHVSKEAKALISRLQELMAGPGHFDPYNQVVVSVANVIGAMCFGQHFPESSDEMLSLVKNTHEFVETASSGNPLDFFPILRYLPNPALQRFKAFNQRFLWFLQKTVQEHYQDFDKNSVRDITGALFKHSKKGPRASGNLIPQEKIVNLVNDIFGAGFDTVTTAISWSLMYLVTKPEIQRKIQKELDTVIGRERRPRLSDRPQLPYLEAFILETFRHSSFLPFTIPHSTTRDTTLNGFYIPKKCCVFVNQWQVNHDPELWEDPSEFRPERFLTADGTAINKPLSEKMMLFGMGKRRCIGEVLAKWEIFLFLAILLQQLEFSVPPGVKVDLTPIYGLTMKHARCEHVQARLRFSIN
On to `O=P(O)(CCc1ccccc1)C(O)c1ccccc1` (configuration not stated), for which the “activity, negative = inhibition” value is 7.23%.

A word on the AC50: it is the concentration giving half of the maximal activity seen. In the case of `COc1cc(OC)c(C#N)c(S(=O)(=O)Cc2ccccc2)c1`, the AC50 is 15800 nM (active).

`Cc1ccccc1CS(=O)(=O)Cc1ccc(C(=O)NCc2cccnc2)o1`: the AC50 was 10000 nM (active).

For the molecule `Cc1nn2c([nH]c(=O)c3ccccc32)c1C=O`, the AC50 is 2510 nM (active).

Take `NC(=O)NC(=O)CSc1nnc(-c2ccco2)n1Cc1ccccc1`: the “activity, negative = inhibition” value is 3.98%.

Turning to `CCCSc1nc(NCc2ccco2)c2c3c(sc2n1)COC(C)(C)C3`, the AC50 is 794 nM (active).

`NC([N-]/N=C/c1ccccn1)=[S]=[Fe].O=S(=O)(O)O`: the activity, negative = inhibition was 15.8% [at 2.29 µM].

In the case of `COc1cccc(/C=N/NC(=O)c2c(-c3ccccc3)noc2C)c1`, the “activity, negative = inhibition” value was -18.4%.

As for `CC1(C)Cc2c(sc3nc(-c4ccccc4)n(N)c(=O)c23)CO1`, the AC50 was 7080 nM (active).

On to `CO/N=C(\C)CCN1CCCc2nc(C)c(C)cc21`, for which the activity, negative = inhibition is 2.07% [at 11.4 µM].

Regarding `Nc1ccccc1SCc1csc(-c2ccc(Cl)cc2)n1`, the AC50 was 631 nM (active).

With `CNc1ncnc2c1ncn2[C@H]1C[C@@H](OP(=O)(O)O)[C@H](COP(=O)(O)O)O1`, the “activity, negative = inhibition” value is -14.7%.

As for `Cn1c(=O)c(-c2cccc(Cl)c2)nc2cncnc21`, the AC50 is 501 nM (active).

With `O=S(=O)(c1ccccc1)N1CCC2(CC1)CN(c1ncccn1)C2`, the “activity, negative = inhibition” value was -3.35%.

Turning to `N#Cc1cccc(-c2nccc(NCc3cccnc3)n2)c1`, the half-maximal activity concentration (AC50) was 251 nM (active).

Regarding `CNNCc1ccc(C(=O)NC(C)C)cc1`, the AC50 was 1580 nM (active).

As to `Clc1ccccc1-c1ccc2ncnc(NCc3cccnc3)c2c1`, the concentration at half-maximal activity (AC50) was 158 nM (active).

For the molecule `COCCCN=CC1=C(O)CC(C)(C)CC1=O`, the “activity, negative = inhibition” value was -13.1%.

Take `Cc1cc(C)cc(NC(=O)N2CCCC2C(=O)Nc2ccc(-n3cnnn3)c(C)c2)c1` (configuration not stated): the “activity, negative = inhibition” value was -14.1%.

With `Cc1ccccc1S(=O)(=O)c1c(C)cc(-c2ccccc2)[nH]c1=O`, the “activity, negative = inhibition” value is -7.42%.

On to `COc1ccc2c(c1)c(CC(=O)O)c(C)n2Cc1ccc(Cl)cc1`, for which the half-maximal activity concentration (AC50) was 31600 nM (active).

For the molecule `CO/N=C1/c2cc(OC)ccc2O[C@@H](c2cccc(OC)c2)[C@H]1O`, the activity, negative = inhibition is -7.77% [at 11.4 µM].

In the case of `COc1cccc(-c2nccc(NCc3cccs3)n2)c1`, the AC50 is 200 nM (active).

As for `CCNc1ncc2nc(CCc3ccccc3)c(=O)n(-c3ccccc3)c2n1`, the AC50 was 1260 nM (active).

`O=C(c1ccco1)N1CCC[C@@]2(CCN(C(c3ccccc3)c3ccccc3)C2)C1`: the AC50 is 25100 nM (active).

Turning to `C/C(=N/O)[C@@H]1C[C@H](CC(=O)O)C1(C)C`, the activity, negative = inhibition was -2.9% [at 11.4 µM].

Consider `Cc1cc(C)c2c(N)c3ccccc3nc2n1`, for which the AC50 is 2240 nM (active).

As for `Oc1cc(O)cc(/C=C\c2ccc(O)c(O)c2)c1`, the AC50 was 5010 nM (active).

As for `O=C(Nc1ccc(-c2cc3ccccc3oc2=O)c(Cl)c1)c1cccnc1`, the “activity, negative = inhibition” value was 13.8%.

As to `O=C(NCCOC(=O)c1ccc(C(=O)OCCNC(=O)c2cccnc2)s1)c1cccnc1`, the “activity, negative = inhibition” value was -9.26%.

As for `O=C(O)Cc1c(O)ccc2ccccc12`, the activity, negative = inhibition was -9.69% [at 11.4 µM].

Consider `Cc1cc(N2CCN(C)CC2)n2nc(-c3ccc(Cl)cc3)nc2n1`, for which the activity, negative = inhibition is -14.3% [at 11.4 µM].

For `CC(C)(CN)CN`, the activity, negative = inhibition is 2.94% [at 11.4 µM].

As for `COc1ccc(NC(=O)N2CCCC3(CCN(C(=O)c4cnccn4)CC3)C2)cc1`, the “activity, negative = inhibition” value was -15.4%.

In the case of `CS(=O)(=O)Nc1cccc(-c2nc(N3CCOCC3)c3ccccc3n2)c1`, the AC50 was 5010 nM (active).

Turning to `COCC(=O)Nc1ccc(-c2cn3cccnc3n2)cc1`, the AC50 was 7080 nM (active).

As to `CS(=O)(=O)Nc1cccc(-c2nc(Nc3ccccc3)c3ccccc3n2)c1`, the AC50 is 794 nM (active).

`O=C(O)CCCCCCCC(=O)O`: the “activity, negative = inhibition” value was -15.8%.

As to `O=C(c1cccc(F)c1)N1CCC2(CCCN(Cc3cc(C(F)(F)F)cc(C(F)(F)F)c3)C2)CC1`, the “activity, negative = inhibition” value was -9.19%.

For the molecule `Cc1cnc(CNc2ncncc2-c2ccc3c(c2)OCO3)cn1`, the half-maximal activity concentration (AC50) is 2000 nM (active).

For the molecule `N#Cc1cccc(-c2ccc3ncnc(NC4CCNCC4)c3c2)c1`, the concentration at half-maximal activity (AC50) is 15800 nM (active).

For the molecule `COc1nnc(OC)c2ccccc12`, the AC50 is 2510 nM (active).

Consider `N#Cc1nc(-c2ccc(F)cc2)oc1N1CCCC1`, for which the AC50 was 178 nM (active).

As for `Cc1ccc(NCCC(=O)c2ccc(Cl)cc2)cc1`, the AC50 was 251 nM (active).

For the molecule `CNc1ncnc2ccc(-c3ccccc3C#N)cc12`, the AC50 is 1000 nM (active).

Take `CCC(C)[C@H](NC(=O)Nc1ccc(Oc2ccccc2)cc1)C(=O)O` (some centres not stated): the “activity, negative = inhibition” value was -5.08%.

As for `CCOCC(=O)Nc1cc(C(=O)Nc2cccc(C)c2C)ccc1Cl`, the AC50 was 5010 nM (active).
